From the supplement of paper PMC9262897, “Low-cost anti-mycobacterial drug discovery using engineered E. coli” (Nature Communications, 2022)
Where a name gives a salt, the structure may show the parent alone. ± gives the standard deviation of the averaged measurements.

Legend:
Experiment in all cases: growth (OD600 after 10 h); higher = more growth (less inhibition)
[1] = tested on: E. coli TESEC Alr+ wild-type control; details: compound 0.1 mM; raw OD600 reference: median of DMSO wells 0.241, cell-free background 0.041
Description: (§1)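 TESEC Mtb Alr E. coli, or the Alr+ wild-type control, in 384-well plates with Prestwick library compounds at 0.1 mM and 1% DMSO, across arabinose induction levels of 1E3 to 1E7 nM. Growth is read as OD600 after 10 h at 37 °C in triplicate biological replicates.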

E. coli TESEC Mtb Alr [2] = details: compound 0.1 mM
Description: as §1

E. coli TESEC Mtb Asd = details: compound 0.1 mM
Description: (§2)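 TESEC E. coli strains in which the native enzyme is deleted and replaced by arabinose-inducible Mtb Asd, DapB, CysH or TrpD, each grown in its selective medium. Strains were screened against the Prestwick library at 0.1 mM and 1% DMSO in 384-well format at low and high arabinose induction. Growth is read as OD600 after 10 h in triplicate.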

E. coli TESEC Mtb DapB = details: compound 0.1 mM
Description: as §2

E. coli TESEC Mtb Alr [3] = details: compound 0.1 mM; remark: listed apart in the source
Description: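 TESEC Mtb Alr E. coli (ΔaraC ΔtolC ΔentC Δalr ΔdadX, arabinose-inducible Mtb Alr) or the Alr+ wild-type control strain, grown in defined M9-fructose medium without D-alanine in 96-well plates with Prestwick library compounds at 0.1 mM and 1% DMSO. Low Alr induction is 0.1 µM arabinose and high induction is 10 mM arabinose.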

[4] = arabinose 1000 nM, raw OD600 reference: median of DMSO wells 0.294, cell-free background 0.041
[5] = arabinose 10000 nM, raw OD600 reference: median of DMSO wells 0.264, cell-free background 0.041
[6] = arabinose 100000 nM, raw OD600 reference: median of DMSO wells 0.201, cell-free background 0.041
[7] = arabinose 1000000 nM, raw OD600 reference: median of DMSO wells 0.193, cell-free background 0.041
[8] = arabinose 10000000 nM, raw OD600 reference: median of DMSO wells 0.146, cell-free background 0.041
[9] = arabinose induction (level): High, raw OD600 reference: median of DMSO wells 0.331, cell-free background 0.041
[10] = arabinose induction (level): Low, raw OD600 reference: median of DMSO wells 0.417, cell-free background 0.041
[11] = arabinose induction (level): High, raw OD600 reference: median of DMSO wells […], cell-free background 0.041
[12] = arabinose induction (level): Low, raw OD600 reference: median of DMSO wells 0.227, cell-free background 0.041
[13] = arabinose 100 nM, raw OD600 reference: median of DMSO wells 0.413, cell-free background 0.052
[14] = arabinose 10000000 nM, raw OD600 reference: median of DMSO wells […], cell-free background 0.052

| SMILES | growth [1] | growth (E. coli TESEC Mtb Alr [2]; [4]) | growth (E. coli TESEC Mtb Alr [2]; [5]) | growth (E. coli TESEC Mtb Alr [2]; [6]) | growth (E. coli TESEC Mtb Alr [2]; [7]) | growth (E. coli TESEC Mtb Alr [2]; [8]) | growth (E. coli TESEC Mtb Asd; [9]) | growth (E. coli TESEC Mtb Asd; [10]) | growth (E. coli TESEC Mtb DapB; [11]) | growth (E. coli TESEC Mtb DapB; [12]) | growth (E. coli TESEC Mtb Alr [3]; [13]) | growth (E. coli TESEC Mtb Alr [3]; [14]) |
| --- | --- | --- | --- | --- | --- | --- | --- | --- | --- | --- | --- | --- |
| CNCCC=C1c2ccccc2C=Cc2ccccc21 [Norcyclobenzaprine] | 0.182 ± 0.016 | 0.194 ± 0.022 | 0.254 ± 0.014 | 0.157 ± 0.0048 | 0.0991 ± 0.0027 | 0.111 ± 0.0032 | 0.204 ± 0.045 | 0.238 ± 0.036 | 0.186 ± 0.009 | 0.21 ± 0.0089 | 0.419 ± 0.011 | 0.212 ± 0.011 |
| CCOc1ccc2ccccc2c1C(=O)N[C@@H]1C(=O)N2[C@@H]1SC(C)(C)[C@@H]2C(=O)O [Nafcillin sodium salt monohydrate] | 0.236 ± 0.0097 | 0.303 ± 0.011 | 0.257 ± 0.014 | 0.203 ± 0.0041 | 0.188 ± 0.01 | 0.138 ± 0.0027 | 0.43 ± 0.048 | 0.439 ± 0.043 | 0.183 ± 0.007 | 0.22 ± 0.0024 | 0.403 ± 0.013 | 0.343 ± 0.016 |
| CCCC(=O)Nc1ccc(OCC(O)CNC(C)C)c(C(C)=O)c1 (stereo not drawn) [Acebutolol hydrochloride] | 0.239 ± 0.008 | 0.305 ± 0.011 | 0.257 ± 0.0087 | 0.202 ± 0.014 | 0.174 ± 0.0073 | 0.1572 ± 0.0014 | 0.264 ± 0.04 | 0.413 ± 0.007 | 0.197 ± 0.025 | 0.265 ± 0.067 | 0.411 ± 0.0058 | 0.354 ± 0.01 |
| N=C(N)N/N=C/c1c(Cl)cccc1Cl [Guanabenz acetate] | 0.189 ± 0.012 | 0.224 ± 0.0084 | 0.2721 ± 0.00092 | 0.221 ± 0.021 | 0.144 ± 0.005 | 0.168 ± 0.0024 | 0.31 ± 0.039 | 0.432 ± 0.026 | 0.194 ± 0.0026 | 0.258 ± 0.065 | 0.408 ± 0.0073 | 0.318 ± 0.011 |
| Cc1cccc(Nc2ccccc2C(=O)O)c1C [Mefenamic acid] | 0.134 ± 0.0041 | 0.135 ± 0.0024 | 0.04523 ± 0.00015 | 0.141 ± 0.002 | 0.103 ± 0.0072 | 0.132 ± 0.0029 | 0.232 ± 0.03 | 0.26 ± 0.047 | 0.203 ± 0.027 | 0.208 ± 0.028 | 0.169 ± 0.094 | 0.149 ± 0.011 |
| CNC[C@H](O)[C@@H](O)[C@H](O)[C@H](O)CO [Meglumine] | 0.237 ± 0.0045 | 0.306 ± 0.016 | 0.254 ± 0.0031 | 0.212 ± 0.025 | 0.188 ± 0.0027 | 0.136 ± 0.0042 | 0.325 ± 0.022 | 0.408 ± 0.066 | 0.199 ± 0.049 | 0.235 ± 0.017 | 0.404 ± 0.019 | 0.356 ± 0.011 |
| N=C(N)c1ccc(OCCCCCOc2ccc(C(=N)N)cc2)cc1 [Pentamidine isethionate] | 0.0725 ± 0.0026 | 0.0837 ± 0.0024 | 0.0536 ± 0.0012 | 0.0903 ± 0.001 | 0.0538 ± 0.0022 | 0.095 ± 0.001 | 0.0804 ± 0.013 | 0.0745 ± 0.01 | 0.224 ± 0.008 | 0.0531 ± 0.0065 | 0.28 ± 0.16 | 0.0605 ± 0.0026 |
| Cc1ccc(-c2cc(C(F)(F)F)nn2-c2ccc(S(N)(=O)=O)cc2)cc1 [Celecoxib] | 0.0401 ± 0.00046 | 0.041 ± 0.0023 | 0.0401 ± 0.00091 | 0.0415 ± 0.0019 | 0.0418 ± 0.0037 | 0.04133 ± 0.00035 | 0.04733 ± 0.00047 | 0.0479 ± 0.00085 | 0.0473 ± 0.00055 | 0.0486 ± 0.0019 | 0.308 ± 0.021 | 0.0533 ± 0.0036 |
| CCCC1O[C@@H]2C[C@H]3[C@@H]4CCC5=CC(=O)C=C[C@]5(C)[C@H]4[C@@H](O)C[C@]3(C)[C@]2(C(=O)CO)O1 (stereo partly drawn) [Budesonide] | 0.1456 ± 0.0011 | 0.187 ± 0.0064 | 0.247 ± 0.0047 | 0.166 ± 0.015 | 0.112 ± 0.0012 | 0.141 ± 0.0021 | 0.309 ± 0.023 | 0.31 ± 0.025 | 0.167 ± 0.0066 | 0.231 ± 0.0093 | 0.4337 ± 0.004 | 0.269 ± 0.0039 |
| C[C@H]1C[C@H]2[C@@H]3CCC4=CC(=O)C=C[C@]4(C)[C@@]3(F)[C@@H](O)C[C@]2(C)[C@@]1(O)C(=O)CO [Betamethasone] | 0.184 ± 0.0078 | 0.231 ± 0.031 | 0.256 ± 0.002 | 0.154 ± 0.0079 | 0.134 ± 0.0038 | 0.131 ± 0.0027 | 0.273 ± 0.096 | 0.36 ± 0.054 | 0.198 ± 0.033 | 0.211 ± 0.064 | 0.406 ± 0.0084 | 0.257 ± 0.0044 |
| NC(=O)OCC(O)COc1ccc(Cl)cc1 (stereo not drawn) [Chlorphensin carbamate] | 0.251 ± 0.011 | 0.287 ± 0.016 | 0.2846 ± 0.0028 | 0.245 ± 0.022 | 0.2014 ± 0.002 | 0.162 ± 0.0045 | 0.364 ± 0.046 | 0.379 ± 0.024 | 0.214 ± 0.014 | 0.279 ± 0.041 | 0.416 ± 0.019 | 0.366 ± 0.023 |
| CCCOc1cc(N)ccc1C(=O)OCCN(CC)CC [Propoxycaine hydrochloride] | 0.229 ± 0.005 | 0.289 ± 0.0076 | 0.274 ± 0.01 | 0.199 ± 0.034 | 0.22 ± 0.011 | 0.138 ± 0.0039 | 0.36 ± 0.085 | 0.376 ± 0.079 | 0.225 ± 0.0078 | 0.22 ± 0.017 | 0.41 ± 0.0052 | 0.361 ± 0.015 |
| CC[C@@]1(O)C(=O)OCc2c1cc1n(c2=O)Cc2cc3c(CN(C)C)c(O)ccc3nc2-1 [Topotecan] | 0.235 ± 0.0064 | 0.271 ± 0.01 | 0.271 ± 0.0034 | 0.345 ± 0.039 | 0.127 ± 0.0043 | 0.183 ± 0.015 | 0.214 ± 0.029 | 0.317 ± 0.044 | 0.202 ± 0.067 | 0.178 ± 0.014 | 0.393 ± 0.0043 | 0.269 ± 0.0042 |
| CC(C(=O)O)c1ccc2c(c1)[nH]c1ccc(Cl)cc12 (stereo not drawn) [Carprofen] | 0.0924 ± 0.0058 | 0.116 ± 0.006 | 0.107 ± 0.0066 | 0.1024 ± 0.001 | 0.0781 ± 0.0038 | 0.111 ± 0.0039 | 0.171 ± 0.015 | 0.168 ± 0.044 | 0.201 ± 0.0073 | 0.215 ± 0.011 | 0.409 ± 0.0018 | 0.149 ± 0.025 |
